PubChem BioAssay

Experiment: CREB reporter modulators without forskolin, primary screen, cell-based, PC12, CRE-LacZ reporter, unstimulated (AID 1145)
Conditions: no forskolin, luminescence, 4.5 h, higher = more signal, called active from +8 up or from −8 down

z-score, inactive:
COCCOC(=O)N1C(=O)[C@@]2(c3cc(C#CCC(C(=O)OC)C(=O)OC)ccc31)[C@H](C(=O)NC[C@H](O)c1ccccc1)[C@H]1C(=O)O[C@H](c3ccccc3)[C@H](c3ccccc3)N1[C@@H]2c1ccc(O)cc1 -0.191
C=C(C(=O)CC[C@H](OC(=O)c1ccccc1-c1ccccc1C(=O)O)c1ccccc1OCCO)C(C)C 3.25
C=C(C)[C@@H]1CC=C(C(O)C2C=CC3C(=O)N(c4ccccc4)C(=O)C3N2Nc2ccc(C#N)cc2)CC1 (stereo not given in full) 0.433

Experiment: CREB reporter modulators under forskolin, primary screen, cell-based, PC12, CRE-LacZ reporter, forskolin-stimulated (AID 1146);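 further: PC12 cells with 6xCRE LacZ reporter stimulated by forskolin 10 µM; beta-galactosidase reporter signal reflecting CREB driven transcription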
Conditions: luminescence, 4.5 h, higher = more signal, called active from +8 up or from −8 down

z-score, inactive:
COC(=O)C(CC#Cc1ccc2c(c1)[C@]1(C(=O)N2)[C@H](c2ccc(O)cc2)N2[C@H](c3ccccc3)[C@H](c3ccccc3)OC(=O)[C@H]2[C@@H]1C(=O)N1CCCCCCC1)C(=O)OC -0.507
CC(C)=CCCC(C)=CC(O)C1C=CC2C(=O)N(c3ccccc3)C(=O)C2N1Nc1ccccc1F (stereo not given) 0.358
CN(C)CCCCNC(=O)[C@H]1C[C@H]2C(=O)N[C@@H](CCCC[N+](C)(C)C)C(=O)N2[C@H]1c1ccc(O)cc1 -1.14
CN(C)CCCNC(=O)[C@@H]1c2ccccc2C(=O)N(C2CCCCC2)[C@H]1c1ccc(CO)cc1 -0.291
CC(C)CNC(=O)[C@@H]1c2ccccc2C(=O)N(C2CCCCC2)[C@H]1c1ccc(CO)cc1 -1.55
O=C1C2C=CC(C(O)c3ccco3)N(Nc3ccccc3)C2C(=O)N1c1ccccc1 (stereo not given) 0.621
COc1ccc([Si](C)(C)[C@@H]2[C@@H](CCn3cc([C@H](O)c4ccccc4)nn3)O[C@]3(C(=O)N(c4ccccc4)c4ccccc43)[C@H]2C)cc1 -0.897
